# Legend:
# Assay in all cases: DAPPL (digital affinity profiling via proximity ligation, sequencing); 10 mM Tris-HCl pH 7.5, 50 mM NaCl, 1 mM DTT, 4% glycerol, room temperature, 30 min; GST-TFs on glutathione beads, 16-mer random dsDNA library, 0.1% formaldehyde crosslink after washing; high values mean tight binding
# [1] = target: T1, FEV (Homo sapiens, UniProt Q99581 1-238); details: protein: recombinant; tags: N-terminal GST; dsDNA, one strand shown
# T1 sequence: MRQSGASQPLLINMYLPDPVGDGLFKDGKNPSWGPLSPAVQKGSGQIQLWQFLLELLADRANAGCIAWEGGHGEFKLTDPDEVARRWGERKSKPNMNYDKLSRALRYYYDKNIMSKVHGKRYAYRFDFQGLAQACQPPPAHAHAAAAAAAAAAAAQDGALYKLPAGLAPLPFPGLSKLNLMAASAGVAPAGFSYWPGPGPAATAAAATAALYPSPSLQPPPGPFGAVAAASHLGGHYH
# Procedure, shortened: (§1)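 Binding signal is each hexamer's read frequency for a factor divided by its frequency in the tag-only sample. The factors were GST-fused human transcription factors from yeast, captured on glutathione beads, DNA-barcoded and pooled with that sample. Pools were incubated with 200 nmole of a random double-stranded 16-mer DNA library in Tris/NaCl/DTT/glycerol buffer at room temperature for 30 min, then washed, crosslinked with 0.1% formaldehyde, proximity-ligated with BsaI/T4 ligase (1 h, 37 °C), PCR-amplified and sequenced on an Illumina NextSeq500.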
# [2] = target: ETV5 (Homo sapiens, UniProt P41161 1-510); details: protein: recombinant; tags: N-terminal GST; dsDNA, one strand shown
# Sequence of ETV5 (P41161 whole entry): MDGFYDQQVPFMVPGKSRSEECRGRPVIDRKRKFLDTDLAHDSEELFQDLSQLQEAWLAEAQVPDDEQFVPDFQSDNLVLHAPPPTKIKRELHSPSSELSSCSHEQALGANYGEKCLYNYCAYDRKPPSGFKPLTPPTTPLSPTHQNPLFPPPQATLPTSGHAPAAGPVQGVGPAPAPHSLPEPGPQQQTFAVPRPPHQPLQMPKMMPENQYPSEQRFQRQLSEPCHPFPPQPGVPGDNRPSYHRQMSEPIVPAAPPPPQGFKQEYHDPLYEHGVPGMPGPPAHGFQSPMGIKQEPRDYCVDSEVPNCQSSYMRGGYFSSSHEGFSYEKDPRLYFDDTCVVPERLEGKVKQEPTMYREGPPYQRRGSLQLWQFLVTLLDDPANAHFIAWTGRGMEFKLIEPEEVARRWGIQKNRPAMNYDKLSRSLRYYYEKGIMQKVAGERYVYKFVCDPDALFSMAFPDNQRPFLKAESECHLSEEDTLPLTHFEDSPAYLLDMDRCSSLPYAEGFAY
# Procedure, shortened: as §1
# [3] = target: HSF1 (Homo sapiens, UniProt Q00613 1-529); details: protein: recombinant; tags: N-terminal GST; chain copies: 3; dsDNA, one strand shown
# Sequence of HSF1 (Q00613 whole entry): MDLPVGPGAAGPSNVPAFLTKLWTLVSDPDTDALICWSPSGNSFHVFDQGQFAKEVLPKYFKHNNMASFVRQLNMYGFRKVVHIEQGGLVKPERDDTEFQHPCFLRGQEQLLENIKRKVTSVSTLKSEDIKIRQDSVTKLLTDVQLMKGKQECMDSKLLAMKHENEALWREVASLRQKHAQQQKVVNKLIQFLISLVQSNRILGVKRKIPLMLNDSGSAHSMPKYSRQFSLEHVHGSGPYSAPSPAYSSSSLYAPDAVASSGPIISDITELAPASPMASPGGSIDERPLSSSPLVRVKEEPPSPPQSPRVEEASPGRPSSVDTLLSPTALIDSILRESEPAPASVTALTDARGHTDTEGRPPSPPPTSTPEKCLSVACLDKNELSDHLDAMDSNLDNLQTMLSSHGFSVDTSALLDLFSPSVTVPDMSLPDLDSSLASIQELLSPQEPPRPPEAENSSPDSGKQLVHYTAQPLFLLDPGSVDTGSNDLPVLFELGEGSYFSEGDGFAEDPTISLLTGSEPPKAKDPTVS
# Procedure, shortened: as §1
# [4] = target: T2, SPIC (Homo sapiens, UniProt Q8N5J4 1-248); details: protein: recombinant; tags: N-terminal GST; dsDNA, one strand shown
# T2 sequence: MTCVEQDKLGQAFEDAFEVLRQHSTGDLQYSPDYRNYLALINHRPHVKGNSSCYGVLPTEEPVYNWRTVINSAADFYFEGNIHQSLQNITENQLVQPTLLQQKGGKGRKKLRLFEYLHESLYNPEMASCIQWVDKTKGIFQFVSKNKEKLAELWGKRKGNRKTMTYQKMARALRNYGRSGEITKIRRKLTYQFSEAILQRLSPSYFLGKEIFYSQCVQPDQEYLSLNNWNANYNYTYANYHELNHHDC
# Procedure, shortened: as §1
# [5] = target: ELF4 (Homo sapiens, UniProt Q99607 1-663); details: protein: recombinant; tags: N-terminal GST; dsDNA, one strand shown
# Sequence of ELF4 (Q99607 whole entry): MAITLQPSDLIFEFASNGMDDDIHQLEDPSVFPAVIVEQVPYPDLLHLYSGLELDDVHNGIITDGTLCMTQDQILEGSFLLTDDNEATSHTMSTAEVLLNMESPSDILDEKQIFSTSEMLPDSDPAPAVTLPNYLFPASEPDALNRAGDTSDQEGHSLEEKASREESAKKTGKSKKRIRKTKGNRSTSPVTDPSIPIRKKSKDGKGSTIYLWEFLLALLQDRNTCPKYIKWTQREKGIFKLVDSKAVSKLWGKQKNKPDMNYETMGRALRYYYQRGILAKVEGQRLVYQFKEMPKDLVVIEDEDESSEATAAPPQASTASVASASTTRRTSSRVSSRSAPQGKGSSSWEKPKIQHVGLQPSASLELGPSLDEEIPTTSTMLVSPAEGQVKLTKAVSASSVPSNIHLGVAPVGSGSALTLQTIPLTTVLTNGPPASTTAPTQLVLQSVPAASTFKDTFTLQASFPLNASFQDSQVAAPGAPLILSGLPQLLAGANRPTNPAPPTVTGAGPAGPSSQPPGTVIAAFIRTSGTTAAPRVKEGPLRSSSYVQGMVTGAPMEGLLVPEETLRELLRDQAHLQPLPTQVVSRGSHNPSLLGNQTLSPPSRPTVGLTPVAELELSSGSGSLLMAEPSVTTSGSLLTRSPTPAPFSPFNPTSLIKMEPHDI
# Procedure, shortened: as §1
# [6] = target: T3, ELK4 (Homo sapiens, UniProt P28324-2 1-405); details: protein: recombinant; tags: N-terminal GST; dsDNA, one strand shown
# T3 sequence: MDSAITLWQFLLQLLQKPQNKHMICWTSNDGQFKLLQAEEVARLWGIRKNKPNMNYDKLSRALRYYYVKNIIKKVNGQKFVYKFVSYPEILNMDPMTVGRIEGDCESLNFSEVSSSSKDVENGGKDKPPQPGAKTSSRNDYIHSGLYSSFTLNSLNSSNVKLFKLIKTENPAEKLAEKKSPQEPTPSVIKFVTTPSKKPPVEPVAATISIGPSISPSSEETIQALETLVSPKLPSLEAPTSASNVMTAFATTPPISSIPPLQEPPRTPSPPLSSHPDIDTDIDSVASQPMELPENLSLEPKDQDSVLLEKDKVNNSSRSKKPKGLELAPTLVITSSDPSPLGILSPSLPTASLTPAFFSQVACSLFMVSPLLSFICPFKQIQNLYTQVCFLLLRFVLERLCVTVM
# Procedure, shortened: as §1
# [7] = target: T4, ETV2 (Homo sapiens, UniProt O00321 1-342); details: protein: recombinant; tags: N-terminal GST; dsDNA, one strand shown
# T4 sequence: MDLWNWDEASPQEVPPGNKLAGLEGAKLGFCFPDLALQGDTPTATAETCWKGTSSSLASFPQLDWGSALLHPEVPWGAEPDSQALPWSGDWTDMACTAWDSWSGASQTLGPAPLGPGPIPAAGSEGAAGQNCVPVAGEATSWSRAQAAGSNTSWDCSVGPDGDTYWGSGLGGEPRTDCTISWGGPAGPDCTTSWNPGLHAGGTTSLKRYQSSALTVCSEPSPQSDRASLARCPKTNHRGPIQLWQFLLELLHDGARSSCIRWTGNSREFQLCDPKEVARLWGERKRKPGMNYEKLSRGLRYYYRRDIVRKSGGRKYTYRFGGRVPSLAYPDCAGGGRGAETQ
# Procedure, shortened: as §1
# [8] = target: T5, ELF3 (Homo sapiens, UniProt P78545 1-371); details: protein: recombinant; tags: N-terminal GST; dsDNA, one strand shown
# T5 sequence: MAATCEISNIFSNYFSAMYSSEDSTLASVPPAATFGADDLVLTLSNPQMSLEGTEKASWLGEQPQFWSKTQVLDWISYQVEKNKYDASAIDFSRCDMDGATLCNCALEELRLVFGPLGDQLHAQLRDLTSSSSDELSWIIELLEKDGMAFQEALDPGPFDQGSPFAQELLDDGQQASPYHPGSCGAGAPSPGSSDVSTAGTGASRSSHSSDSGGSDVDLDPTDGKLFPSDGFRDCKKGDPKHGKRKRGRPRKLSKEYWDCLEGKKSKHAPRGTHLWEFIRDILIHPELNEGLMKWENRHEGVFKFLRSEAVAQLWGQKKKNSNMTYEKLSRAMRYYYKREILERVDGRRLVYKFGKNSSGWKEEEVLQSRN
# Procedure, shortened: as §1
# [9] = target: CRX (Homo sapiens, UniProt O43186 1-299); details: protein: recombinant; tags: N-terminal GST; dsDNA, one strand shown
# Sequence of CRX (O43186 whole entry): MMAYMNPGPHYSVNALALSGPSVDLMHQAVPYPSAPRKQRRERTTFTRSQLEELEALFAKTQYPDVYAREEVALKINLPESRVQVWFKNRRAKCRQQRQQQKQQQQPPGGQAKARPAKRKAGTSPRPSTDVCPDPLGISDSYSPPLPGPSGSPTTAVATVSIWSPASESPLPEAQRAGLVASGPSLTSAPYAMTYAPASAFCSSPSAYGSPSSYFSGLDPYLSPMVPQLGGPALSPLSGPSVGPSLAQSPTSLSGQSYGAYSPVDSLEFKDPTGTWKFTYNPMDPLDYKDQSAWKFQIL
# Procedure, shortened: as §1
# [10] = target: ETV1 (Homo sapiens, UniProt P50549 1-477); details: protein: recombinant; tags: N-terminal GST; dsDNA, one strand shown
# Sequence of ETV1 (P50549 whole entry): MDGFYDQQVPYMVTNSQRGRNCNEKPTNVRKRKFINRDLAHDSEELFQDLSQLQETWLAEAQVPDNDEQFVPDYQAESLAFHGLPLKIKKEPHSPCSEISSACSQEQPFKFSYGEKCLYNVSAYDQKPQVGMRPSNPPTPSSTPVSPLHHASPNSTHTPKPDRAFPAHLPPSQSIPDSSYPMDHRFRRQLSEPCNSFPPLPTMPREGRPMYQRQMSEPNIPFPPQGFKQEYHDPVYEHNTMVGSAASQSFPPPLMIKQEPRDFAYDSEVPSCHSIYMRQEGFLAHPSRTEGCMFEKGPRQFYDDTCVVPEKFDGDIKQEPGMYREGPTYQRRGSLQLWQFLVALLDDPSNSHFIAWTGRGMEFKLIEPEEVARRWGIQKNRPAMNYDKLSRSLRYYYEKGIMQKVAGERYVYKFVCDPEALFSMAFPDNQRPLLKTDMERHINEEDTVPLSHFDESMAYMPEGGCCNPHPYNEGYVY
# Procedure, shortened: as §1
# [11] = target: T6, ERF (Homo sapiens, UniProt P50548 1-548); details: protein: recombinant; tags: N-terminal GST; dsDNA, one strand shown
# T6 sequence: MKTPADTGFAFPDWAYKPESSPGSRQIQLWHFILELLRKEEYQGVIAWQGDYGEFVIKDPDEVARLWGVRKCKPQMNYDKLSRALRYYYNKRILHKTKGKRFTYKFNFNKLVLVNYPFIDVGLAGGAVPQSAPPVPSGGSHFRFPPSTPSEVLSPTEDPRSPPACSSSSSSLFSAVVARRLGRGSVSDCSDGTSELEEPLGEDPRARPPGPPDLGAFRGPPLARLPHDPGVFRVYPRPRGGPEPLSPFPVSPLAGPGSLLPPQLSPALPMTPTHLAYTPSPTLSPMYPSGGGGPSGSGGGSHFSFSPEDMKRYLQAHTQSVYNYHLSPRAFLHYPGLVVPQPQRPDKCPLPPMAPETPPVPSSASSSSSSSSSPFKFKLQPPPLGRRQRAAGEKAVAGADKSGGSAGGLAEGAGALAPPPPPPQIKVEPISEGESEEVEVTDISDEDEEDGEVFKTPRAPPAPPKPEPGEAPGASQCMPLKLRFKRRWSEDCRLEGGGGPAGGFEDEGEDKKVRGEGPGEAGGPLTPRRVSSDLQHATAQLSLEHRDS
# Procedure, shortened: as §1
# [12] = target: T7, ETV3L (Homo sapiens, UniProt Q6ZN32 1-361); details: protein: recombinant; tags: N-terminal GST; dsDNA, one strand shown
# T7 sequence: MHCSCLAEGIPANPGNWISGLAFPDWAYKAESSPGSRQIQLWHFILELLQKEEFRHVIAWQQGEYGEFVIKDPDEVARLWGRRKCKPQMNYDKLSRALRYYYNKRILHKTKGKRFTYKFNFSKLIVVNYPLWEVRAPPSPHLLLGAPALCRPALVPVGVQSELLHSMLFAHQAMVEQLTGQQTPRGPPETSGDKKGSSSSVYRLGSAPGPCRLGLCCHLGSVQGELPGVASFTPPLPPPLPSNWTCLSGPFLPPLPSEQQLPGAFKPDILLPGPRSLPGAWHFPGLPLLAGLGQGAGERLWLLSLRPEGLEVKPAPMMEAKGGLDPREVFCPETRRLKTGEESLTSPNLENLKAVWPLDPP
# Procedure, shortened: as §1
# [13] = target: T8, ETS2 (Homo sapiens, UniProt P15036 1-469); details: protein: recombinant; tags: N-terminal GST; dsDNA, one strand shown
# T8 sequence: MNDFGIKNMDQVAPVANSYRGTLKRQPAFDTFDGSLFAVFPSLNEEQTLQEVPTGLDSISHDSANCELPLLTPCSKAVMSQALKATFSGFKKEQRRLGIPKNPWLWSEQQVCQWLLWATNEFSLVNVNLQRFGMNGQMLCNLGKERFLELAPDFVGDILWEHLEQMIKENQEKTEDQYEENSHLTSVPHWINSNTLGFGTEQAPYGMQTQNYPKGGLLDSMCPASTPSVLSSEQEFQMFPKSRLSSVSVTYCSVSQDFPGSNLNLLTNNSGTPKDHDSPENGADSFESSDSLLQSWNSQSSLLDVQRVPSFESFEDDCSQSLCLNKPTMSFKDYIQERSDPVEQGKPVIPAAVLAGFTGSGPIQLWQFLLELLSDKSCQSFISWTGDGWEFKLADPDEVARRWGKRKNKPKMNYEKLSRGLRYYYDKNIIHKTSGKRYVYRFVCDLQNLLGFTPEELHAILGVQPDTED
# Procedure, shortened: as §1
# [14] = target: T9, SPDEF (Homo sapiens, UniProt O95238 1-335); details: protein: recombinant; tags: N-terminal GST; dsDNA, one strand shown
# T9 sequence: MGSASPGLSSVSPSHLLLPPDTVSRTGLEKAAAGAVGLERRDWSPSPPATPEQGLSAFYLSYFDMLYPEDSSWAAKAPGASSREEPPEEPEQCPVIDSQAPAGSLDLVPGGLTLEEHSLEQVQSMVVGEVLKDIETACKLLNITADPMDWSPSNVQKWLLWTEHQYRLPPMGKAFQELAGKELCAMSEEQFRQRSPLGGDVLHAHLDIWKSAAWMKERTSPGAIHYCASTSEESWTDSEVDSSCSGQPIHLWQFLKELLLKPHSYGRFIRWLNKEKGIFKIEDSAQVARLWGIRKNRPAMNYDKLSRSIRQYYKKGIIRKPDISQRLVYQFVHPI
# Procedure, shortened: as §1
# [15] = target: T10, ETV7 (Homo sapiens, UniProt Q9Y603 1-341); details: protein: recombinant; tags: N-terminal GST; dsDNA, one strand shown
# T10 sequence: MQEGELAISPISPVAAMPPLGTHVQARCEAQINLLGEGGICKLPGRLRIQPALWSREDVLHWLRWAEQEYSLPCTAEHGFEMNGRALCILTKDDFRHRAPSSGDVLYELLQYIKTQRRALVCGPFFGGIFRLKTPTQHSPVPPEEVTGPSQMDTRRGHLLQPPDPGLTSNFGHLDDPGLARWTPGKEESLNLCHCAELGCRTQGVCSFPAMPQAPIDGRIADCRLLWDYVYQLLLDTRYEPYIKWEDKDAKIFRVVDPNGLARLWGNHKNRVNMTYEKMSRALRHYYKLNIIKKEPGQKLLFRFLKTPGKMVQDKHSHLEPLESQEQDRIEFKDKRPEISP
# Procedure, shortened: as §1
# [16] = target: T11, ELF5 (Homo sapiens, UniProt Q9UKW6-2 1-255); details: protein: recombinant; tags: N-terminal GST; dsDNA, one strand shown
# T11 sequence: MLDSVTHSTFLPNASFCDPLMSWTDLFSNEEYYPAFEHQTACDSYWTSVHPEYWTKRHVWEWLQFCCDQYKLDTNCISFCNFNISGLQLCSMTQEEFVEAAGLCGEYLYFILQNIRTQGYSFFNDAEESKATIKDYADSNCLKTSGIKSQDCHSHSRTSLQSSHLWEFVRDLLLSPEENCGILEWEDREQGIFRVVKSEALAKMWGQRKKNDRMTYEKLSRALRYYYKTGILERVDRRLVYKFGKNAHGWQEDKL
# Procedure, shortened: as §1
# [17] = target: T12, ETV3 (Homo sapiens, UniProt P41162-2 1-143); details: protein: recombinant; tags: N-terminal GST; dsDNA, one strand shown
# T12 sequence: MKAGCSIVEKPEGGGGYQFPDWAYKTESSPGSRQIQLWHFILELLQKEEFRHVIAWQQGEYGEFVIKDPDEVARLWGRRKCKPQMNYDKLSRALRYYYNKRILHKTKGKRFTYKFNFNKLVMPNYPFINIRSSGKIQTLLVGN
# Procedure, shortened: as §1
# [18] = target: ETV6 (Homo sapiens, UniProt P41212 1-452); details: protein: recombinant; tags: N-terminal GST; dsDNA, one strand shown
# Sequence of ETV6 (P41212 whole entry): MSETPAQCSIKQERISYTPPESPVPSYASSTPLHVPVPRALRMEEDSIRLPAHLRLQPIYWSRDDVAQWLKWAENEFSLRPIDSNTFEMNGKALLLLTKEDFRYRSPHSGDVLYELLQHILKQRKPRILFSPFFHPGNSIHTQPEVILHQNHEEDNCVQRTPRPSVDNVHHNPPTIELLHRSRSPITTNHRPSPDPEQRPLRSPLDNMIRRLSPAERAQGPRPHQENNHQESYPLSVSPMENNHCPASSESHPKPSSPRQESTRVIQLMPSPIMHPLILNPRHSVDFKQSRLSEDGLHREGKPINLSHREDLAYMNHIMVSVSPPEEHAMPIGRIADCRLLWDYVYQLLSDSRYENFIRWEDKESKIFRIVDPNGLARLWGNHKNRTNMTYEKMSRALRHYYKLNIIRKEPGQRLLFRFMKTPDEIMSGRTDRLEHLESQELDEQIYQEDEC
# Procedure, shortened: as §1
sequence,measurement,setting,value
TGATGA,binding signal,[1],"1.25 fold enrichment (6-mer frequency, TF over GST control)"
same,binding signal,[2],"1.32 fold enrichment (6-mer frequency, TF over GST control)"
same,binding signal,[3],"1.16 fold enrichment (6-mer frequency, TF over GST control)"
same,binding signal,[4],"1.14 fold enrichment (6-mer frequency, TF over GST control)"
same,binding signal,[5],"1.44 fold enrichment (6-mer frequency, TF over GST control)"
same,binding signal,[6],"1.46 fold enrichment (6-mer frequency, TF over GST control)"
same,binding signal,[7],"1.33 fold enrichment (6-mer frequency, TF over GST control)"
same,binding signal,[8],"1.4 fold enrichment (6-mer frequency, TF over GST control)"
same,binding signal,[9],"1.24 fold enrichment (6-mer frequency, TF over GST control)"
same,binding signal,[10],"1.27 fold enrichment (6-mer frequency, TF over GST control)"
same,binding signal,[11],"1.25 fold enrichment (6-mer frequency, TF over GST control)"
same,binding signal,[12],"1.4 fold enrichment (6-mer frequency, TF over GST control)"
same,binding signal,[13],"1.28 fold enrichment (6-mer frequency, TF over GST control)"
same,binding signal,[14],"1.19 fold enrichment (6-mer frequency, TF over GST control)"
same,binding signal,[15],"1.26 fold enrichment (6-mer frequency, TF over GST control)"
same,binding signal,[16],"1.21 fold enrichment (6-mer frequency, TF over GST control)"
same,binding signal,[17],"1.33 fold enrichment (6-mer frequency, TF over GST control)"
same,binding signal,[18],"1.34 fold enrichment (6-mer frequency, TF over GST control)"
